Shiga inhibitor: blocks Shiga toxin action in Vero cells | Vero cells, Shiga toxin protein synthesis inhibition reporter | inhibition, % at 38.7 µM | 9.2% of 290,000 active | AID 2315; in the data active = inhibition mostly above about 28%, no sharp cut-off; inactive = mostly below about 43%; also: 0% is about no effect
Pf growth 48h: inhibits P. falciparum growth in the first generation, 48 h. P. falciparum luciferase growth in erythrocytes, 48 h. Potency, µM (series often up to 28.7 µM), for inactives: at the highest dose activity change, negative = inhibition, hits mostly inhibitors. 5.9% of 310,000 active. AID 504832; also: potency is read from the fitted curve at half-maximal effect; % is scaled to controls: 0 for no effect and ±100 for the full control effect
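Compounds are pin-transferred into medium, infected erythrocytes (2% hematocrit, 0.1% parasitemia final) are added, and plates sit one parasite generation at 37 C in 5% CO2. Detection reagent is then added and luminescence measured.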
Cycloheximide cs: counter-screen hit for Shiga toxin inhibitors, cycloheximide; AID 2314; max response, %; 12% of 300,000 active; cell reporter, cycloheximide protein synthesis inhibition counterscreen; in the data active = max response mostly above about 13%, no sharp cut-off; inactive = mostly below about 14%; also: read at 38.3 µM for the half of the compounds with a filed dose; 0% is about no effect
NS1 inh: influenza NS1 inhibition; Potency, µM (titrated, usually from 46.1 µM), without a hit: at the highest dose activity, positive = more growth; 0.4% of 270,000 active; calls by dose curve; also: potency is read from the fitted curve at half-maximal effect; actives are rising curves; nearly all actives have a fitted effect of over 50% in size
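Compounds were scored for reversing the slow growth caused by influenza A NS1 in S. cerevisiae, measured by optical density at 600 nm. Assay medium contained 2% galactose at pH 6.0; NS1-free yeast of the same strain were the positive control.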
Pf growth 96h: inhibits malaria parasite growth, 96 h; P. falciparum luciferase reporter growth, 96 h; 6.9% of 320,000 active; Potency, µM (top dose mostly 28.7 µM), without a hit: top-dose activity change, negative = inhibition, hits mostly inhibitors; AID 504834; also: potency is read from the fitted curve at half-maximal effect; % is scaled to controls: 0 for no effect and ±100 for the full control effect
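Two parasite generations (96 h, 37 C, 5% CO2) of compound exposure in infected erythrocytes (0.05% parasitemia, 2% hematocrit). Luciferase-reporter P. falciparum; decreased luminescence indicates inhibited growth, aimed at apicoplast-acting delayed death.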
Giardia FBPA inh: blocks Giardia fructose-bisphosphate aldolase activity | Potency, µM (series often up to 59.6 µM), without a hit: top-dose activity, negative = inhibition, most hits filed as inhibitors | AID 2451 | 0.71% of 290,000 active | purified Giardia FBPA; also: potency is read from the fitted curve at half-maximal effect; % is scaled to controls: 0 for no effect and ±100 for the full control effect; nearly all actives have a fitted effect of over 55% in size
Target sequence (A8B2U2 whole entry, looked up): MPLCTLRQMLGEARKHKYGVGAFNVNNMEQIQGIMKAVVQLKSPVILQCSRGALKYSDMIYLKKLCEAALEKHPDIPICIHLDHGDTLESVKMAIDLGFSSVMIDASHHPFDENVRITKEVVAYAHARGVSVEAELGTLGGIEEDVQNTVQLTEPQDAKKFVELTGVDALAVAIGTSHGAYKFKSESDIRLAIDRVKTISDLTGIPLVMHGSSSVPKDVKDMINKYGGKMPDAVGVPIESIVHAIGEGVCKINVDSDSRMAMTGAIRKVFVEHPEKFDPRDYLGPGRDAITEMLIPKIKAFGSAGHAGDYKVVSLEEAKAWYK
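40 nM FBPA preincubated 10 min at RT with compound (up to 57.5 uM final), then substrate plus GAPDH/TPI/NAD/arsenate coupling and diaphorase/resazurin added. Fluorescence read after 20 min at RT, 525/598 nm.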
Active calls of the source: *; i = inactive; ? = inconclusive; / = no result given; [ ] = dose if it differs, or a comment. In the library only some 21% were active in any assay of this set; here they are far more common. Unless noted, calls follow the shape of the dose curve; as a rule, active = well fitted curve in the direction sought with a large enough effect; inconclusive = small, poorly fitted or top-dose-only effect, or another doubt; inactive = no such curve, though single readings can be large; an effect the other way counts as inactive or inconclusive.

SMILES	Shiga inhibitor	Pf growth 48h	Cycloheximide cs	NS1 inh	Pf growth 96h	Giardia FBPA inh
CCOC(=O)CNC(=O)Cn1cnc2c(nnn2-c2cccc(OC)c2)c1=O	0.5	-5.5%	-2.4	-7.5%	12.8%	1.9%
O=[N+]([O-])c1ccc2[nH]nc(-c3ccccc3)c2c1	-2.2	36.3%	7.4	-42.3%	?	5.9%
O=C(c1ccc(Cl)c([N+](=O)[O-])c1)N1CCCc2ccccc21	39.3*	18.9%	33.6*	-1.5%	?	-2.3%
Cn1c(SCn2nnc3ccccc3c2=O)nc2ccccc2c1=O	-2.0	3.3%	0.5	/	13.8%	3.1%
C=CCc1cc(C)ccc1OCCOCCn1ccnc1	-5.3	-9.5%	-1.5	-10.8%	-9.2%	?
CC(C(=O)Nc1ccc2c(c1)OCCO2)c1ccc([N+](=O)[O-])cc1 (stereo not given)	-3.8	3.29µM*	-2.0	0.5%	21.4%	-1.4%
O=C(Nc1nc(-c2ccc3c(c2)OCCO3)cs1)C1CCCC1	148.9*	i	48.9*	4.4%	223.6%	-17.5%
CC(C)(C)C(=O)NN=C1CCC(c2ccccc2)CC1 (stereo not given)	24.0	15.7%	19.1*	?	-13.5%	2.1%
NC(=O)C(=O)NN=C1CCC(c2ccccc2)CC1 (stereo not given)	14.8	-13.9%	9.4	4.3%	-5.6%	4.4%
OCC(Cc1ccccc1)Nc1c2ccccc2nc2ccccc12 (stereo not given)	-7.0	2.62µM*	-1.9	-8.4%	?	0.0%
CCOC(=O)N1CCC(N2C(=O)c3ccc(C(=O)Nc4ccc(OC)c(OC)c4)cc3C2=O)CC1	-14.0	2.8%	-1.8	1.2%	1.5%	-4.2%
O=c1cc(O)c2ccccc2n1Cc1ccccc1	-4.6	?	3.6	/	-18.7%	-7.0%
COc1ccc2ccc3c(c2c1)N=CC1(O3)N(C)c2ccccc2C1(C)C (stereo not given)	34.3*	-8.6%	10.1	-27.3%	?	?
CCOC(=O)c1cccc(Nc2nc(-c3cccnc3)nc3ccccc23)c1	-11.2	13.1µM*	-1.7	9.2%	8.28µM*	-18.6%
CN(C1CCCCC1)S(=O)(=O)c1ccc2c(c1)CCC(=O)N2	/	?	/	/	-13.7%	/
O=C(CSc1nc2cc(C(=O)O)ccc2c(=O)n1-c1ccc(F)cc1)Nc1ccc(F)c(F)c1F	9.5	/	0.8	14.0%	?	-18.1%
O=C(Nc1nc(-c2ccc(F)cc2)cs1)C1CCN(C(=O)c2ccc(F)cc2)CC1	/	?	/	/	6.57µM*	/
COC(=O)C1CCCN1S(=O)(=O)c1ccc2ccccc2c1 (stereo not given)	7.3	10.4µM*	2.0	3.3%	/	-4.5%
COCCCNC(=S)Nc1ccc(N2CCCCC2)cc1	84.3*	6.9%	12.7	/	40.2%	-1.7%
O=C(NC(=S)NC1CCS(=O)(=O)C1)c1ccccc1 (stereo not given)	10.7	-2.2%	5.1	4.4%	?	/
O=C(c1ccccc1)N1CCCC(C(=O)N2CCN(c3ccccc3)CC2)C1 (stereo not given)	17.8	-3.8%	-0.6	-3.6%	10.5%	2.5%
COc1ccc2c(c1)C(=O)N(c1ccccc1C)C(=O)C2(C)C	-11.9	-4.1%	-0.8	/	-11.7%	-0.6%
Cn1c(-c2ccccc2)c(/C=N/NC(=O)c2ccc(O)cc2)c2ccccc21	86.8*	68.8%	33.6*	-4.7%	?	-11.0%
O=C(NCc1ccccc1)c1c(O)c2cccc3c2n(c1=O)CCC3	34.0	13.7%	-3.1	-52.5%	25.3%	-9.2%
CCOc1ccc2nc(N/C(N)=N/S(C)(=O)=O)nc(C)c2c1	42.1	42.7%	-1.0	-0.1%	87.0%	6.3%
CC(=O)Nc1ccc(C(=O)OCCc2ccccc2)cc1	64.4*	157.6%	41.8*	-166.0%	260.4%	5.2%
O=C1NC(=O)C2(Cc3c(nc4ccccn4c3=O)N3CCCCCC32)C(=O)N1Cc1ccccc1 (stereo not given)	6.0	?	-1.9	-39.4%	5.22µM*	-4.1%
CCN1C(=O)/C(=C\N2CCCCCC2)SC1=S	23.0	?	15.1*	-18.3%	11.7µM*	2.9%

Screens deposited in PubChem by National Center for Advancing Translational Sciences (NCATS).
